# Assay results reported in PubChem BioAssay (NCATS).
# Where “and” joins values, the source holds several entries; their conditions need not be identical. Identical values can stand only once. Inconclusive results are not listed. A call without a number means that no potency is given here. Where a structure was tested more than once in an assay, its records may differ in their call. Calls of active or inactive are those of the source. Unless noted, calls come from the whole dose curve; as a rule, active = well fitted curve in the direction sought with a large enough effect; inconclusive = small, poorly fitted or top-dose-only effect, or another doubt; inactive = no such curve, though single readings can be large; an effect the other way counts as inactive or inconclusive.
# Legend:
# [1] = qHTS assay to identify small molecule inhibitors of chordoma cells - UCH-1 (AID 1259355); note: nearly all actives have a fitted effect of over 55% in size; note: potency is the fitted concentration of half-maximal effect; series mostly up to about 46 µM
# Summary of the method: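 A 48hr growth-inhibition format: each drug tested at 15 concentrations together with added auranofin, camptothecin, doxorubicin, rubitecan and topotecan, with cell viability quantified as CellTiter-Glo luminescence.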
# [2] = qHTS assay to identify small molecule inhibitors of chordoma cells - UCH-2 (AID 1259356); note: potency is the fitted concentration of half-maximal effect
# [3] = Natriuretic polypeptide receptor (hNpr1) antagonism - Pilot counterscreen GloSensor control cell line (AID 1347045; calls by dose curve; note: potency is the fitted concentration of half-maximal effect)
# Summary of the method: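 Cells were first seeded and incubated overnight at 37C, then loaded with 2% GloSensor substrate for 2 h. Compounds were added for 30 min at room temperature, followed by a baseline read, 50 uM SNP and a final read after 20 min.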
# [4] = Identifying Small Molecule Inhibitors of Pancreatic Cancer Stem Cells (SN12C, Spheroid) (AID 1259360); settings: Potency: SN12C spheroid viability; note: potency is the fitted concentration of half-maximal effect
# Description: Progenitor-like cancer cells, often referred to as cancer stem cells (CSC), are believed to be the drivers of therapeutic resistance and rapid recurrence. CSCs are postulated to reside in specific niches characterized by low oxygen tension, limited nutrient supply, and high redox load. Selectively targeting CSC, alone or in combination with cytotoxic agents, as a means to produce durable remissions is an appealing concept. Modeling these cells in in vitro setting is an important step in finding new therapies and/or targets. Multiple reports highlight that forcing cells in culture into 3-dimensionaly architectures (spheroids) re-establishes key progenitor-like transcriptional signatures. Pancreatic cancer is among the diseases with the most dismal outlook which is driven, largely, by recurance following front-line therapies. […] In hopes of deriving new insight into the targeting of these pancreatic CSCs we examined three established pancreatic cancer cell lines in cytotoxicity assays versus a collection of approved and investigational drugs. Importantly, we screened these lines as traditional monolayer (2D) and spheroid (3D) formats to gain an appreciation of agents with differential activity.
# Multicellular tumor spheroids from Panc1, MiaPaCa-2, and the primary low-passage tissue culture line SB.06 were seeded in stem cell media (SCM) in nonadherent 6-well plates coated with hydrogel (Corning Life Sciences, Chelmsford, Mass) and pancreatic spheres generated for 14 days before screening. Cells were seeded into 1536-well solid-bottom white tissue culture treated Greiner Bio One Plates (789173-F) using a MultiDrop Combi (Thermofisher Scientific) dispenser and a small sterile cassette. One column was media alone to be used as a :"no cells" control. The plates were then covered with sterilized stainless steel gasketed lids from Kalypsys. After allowing cells to attach for 4 hours, 23 nL of test compound or control (negative control DMSO and positive control 9.2 uM Bortezomib-final) were added from a 1536-well polypropylene compound source plate to each well using a 1536 head pin tool from Kalypsys. Cells were then incubated for 48 hours at 37C, 95% relative humidity and 5% CO2. After 48 hours, plates were removed from the incubator and 3 uL of CellTiter-Glo (Promega) was added using an Aurora Flying Reagent Dispenser Bioraptor. Plates were incubated at room temperature for 10 minutes prior to reading the luminescence on the Viewlux (PerkinElmer). The relative luciferase units are used to calculate the percent activity using the activity of DMSO in the cells and no cells columns for normalization of no inhibition and full inhibition respectively.
# [5] = P-glycoprotein substrates identified in KB-8-5-11 adenocarcinoma cell line, qHTS therapeutic library screen (AID 1346987); note: nearly all actives have a fitted effect of over 65% in size; note: potency is the fitted concentration of half-maximal effect
# Summary of the method: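 Luminescence from CellTiter-Glo, read 5 min after addition, quantified survival of KB-8-5-11 (P-gp-overexpressing) cells exposed to compounds for 72 h. AC50 was derived from concentration-response curves.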
# [6] = P-glycoprotein substrates identified in KB-3-1 adenocarcinoma cell line, qHTS therapeutic library screen (AID 1346986); note: nearly all actives have a fitted effect of over 60% in size
# Summary of the method: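 72 h cell-killing screen, 500 cells/well, CellTiter-Glo luminescence. Paired lines KB-3-1/KB-8-5-11; P-gp dependence checked by tariquidar co-treatment and HEK-293 MDR-19 versus empty-vector cells.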
# [7] = Identifying Small Molecule Inhibitors of Pancreatic Cancer Stem Cells (Panc1, Spheroid) (AID 1259359);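 note: compound exposure lasted 48 h before reading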
# Summary of the method: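 Adherent (2D) versus sphere (3D) formats; spheres generated 14 d in SCM beforehand. Compound transferred by pin tool after 4 h, 48 h incubation, CellTiter-Glo endpoint.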
# [8] = Identifying Small Molecule Inhibitors of Pancreatic Cancer Stem Cells (A2780, Spheroid) (AID 1259357); settings: Potency: A2780 spheroid viability; note: potency is the fitted concentration of half-maximal effect;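 note: spheroids pre-formed over 14 days in stem cell medium on hydrogel; compound exposure lasted 48 h before the ATP luminescence read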
# Summary of the method: (§1)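 Endpoint: ATP-based luminescence, 48 h drug exposure. Bortezomib at 9.2 uM final as full-kill control; DMSO vehicle as negative control; activity normalized between vehicle and cell-free wells.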
# [9] = Identifying Small Molecule Inhibitors of Pancreatic Cancer Stem Cells (A278, Adherent) (AID 1259361);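 note: viability read after 48 h compound exposure; nearly all actives have a fitted effect of over 35% in size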
# Summary of the method: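 After a 4 h attachment period, compounds were pinned into wells and cultures held 48 h under standard incubator conditions. Viability was then measured as CellTiter-Glo luminescence following 10 min at room temperature.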
# [10] = Identifying Small Molecule Inhibitors of Pancreatic Cancer Stem Cells (Panc1, Adherent) (AID 1259362); settings: Potency: viability; note: potency is the fitted concentration of half-maximal effect
# Summary of the method: as §1
structure (smiles),measurement,setting,value
CCC(COC(=O)c1cc(OC)c(OC)c(OC)c1)(c1ccccc1)N(C)C (stereo not drawn),Potency,[1],inactive
same,Potency,[2],inactive
C[C@@H]1O[C@@H](O[C@H]2C[C@@H](O)[C@]3(CO)[C@H]4[C@H](O)C[C@]5(C)[C@@H](C6=CC(=O)OC6)CC[C@]5(O)[C@@H]4CC[C@]3(O)C2)[C@H](O)[C@H](O)[C@H]1O,Potency,[1],158 nM (active) and 63.1 nM (active)
same,Potency,[2],65.1 nM (active) and 51.7 nM (active)
same,Potency,[3],inactive
CCCCC/C=C\C/C=C\C/C=C\C/C=C\CCCC(=O)NC1CC1,Potency,[4],inactive
Cc1ncc(CNC(=O)N(CCCl)N=O)c(N)n1,Potency,[1],inactive
same,Potency,[2],inactive
same,Potency,[5],inactive
same,Potency,[3],inactive
CCCN1CCC[C@@H]2Cc3[nH]ncc3C[C@H]21,Potency,[2],inactive
same,Potency,[5],inactive
same,Potency,[3],inactive
O=c1[nH]c2ccccc2n1C1CCN(CCCC(c2ccc(F)cc2)c2ccc(F)cc2)CC1,Potency,[2],inactive
CC(=O)[C@H]1CC[C@H]2[C@@H]3CC[C@H]4C[C@H](O)CC[C@]4(C)[C@H]3C(=O)C[C@]12C,Potency,[1],inactive
same,Potency,[2],inactive
same,Potency,[3],inactive
O=C(O)P(=O)(O)O,Potency,[6],inactive
same,Potency,[5],inactive
COC[C@@H](NC(C)=O)C(=O)NCc1ccccc1,Potency,[5],inactive
O=C(O)C(=O)c1cn(Cc2ccccc2)c2ccc(-c3ccc(OC(F)(F)F)cc3)cc12,outcome,[7],inactive
same,Potency,[4],18.7 µM (active)
same,Potency,[6],inactive
same,Potency,[5],inactive
CC(CCc1ccccc1)NC(C)C(O)c1ccc(O)cc1 (stereo not drawn),Potency,[2],inactive
same,Potency,[5],inactive
same,Potency,[3],inactive
Cc1cccc(C)c1NC(=O)CN1CCCC1=O,Potency,[5],inactive
same,Potency,[3],inactive
CN(C)CCN(C)CCc1ccc(Cl)c(Cl)c1,Potency,[8],inactive
same,Potency,[4],18.7 µM (active)
same,IC50 (viability decrease),[9],inactive
same,Potency,[5],inactive
O=C1NCN(c2ccccc2)C12CCN(CC1COc3ccccc3O1)CC2 (stereo not drawn),Potency,[1],inactive
same,Potency,[2],inactive
same,Potency,[3],inactive
C=C(C)[C@H]1Cc2c(ccc3c2O[C@@H]2COc4cc(OC)c(OC)cc4[C@@H]2C3=O)O1,Potency,[2],inactive
same,Potency,[5],13 nM (active) and 2.64 µM (active)
same,Potency,[3],0.117 µM (active)
Fc1ccc(C(OCCN2CCN(CCCc3ccccc3)CC2)c2ccc(F)cc2)cc1,Potency,[1],31.6 µM (active)
same,Potency,[5],10.5 µM (active)
CN1C[C@H](CNC(=O)OCc2ccccc2)C[C@@H]2c3cccc4c3c(cn4C)C[C@H]21,Potency,[1],inactive
same,Potency,[2],inactive
same,Potency,[3],inactive
CC(O)(CS(=O)(=O)c1ccc(F)cc1)C(=O)Nc1ccc(C#N)c(C(F)(F)F)c1 (stereo not drawn),Potency,[5],inactive
Cc1ccc(S(=O)(=O)N[C@@H](CCCCN)C(=O)CCl)cc1,Potency,[1],inactive
same,Potency,[2],inactive
same,Potency,[5],inactive
same,Potency,[3],inactive
c1ccc2c(c1)OCC(C1=NCCN1)O2 (stereo not drawn),Potency,[1],31.6 µM (active)
same,Potency,[5],inactive
NCC(O)c1ccc(O)cc1 (stereo not drawn),Potency,[1],inactive
same,Potency,[2],inactive
same,Potency,[5],inactive
same,Potency,[3],inactive
Cn1cc(C2=C(c3cn(C4CCN(Cc5ccccn5)CC4)c4ccccc34)C(=O)NC2=O)c2ccccc21,Potency,[4],inactive
same,Potency,[6],inactive
same,Potency,[5],inactive
Oc1cc(Cl)ccc1Oc1ccc(Cl)cc1Cl,Potency,[2],inactive
same,Potency,[5],inactive and 31.6 µM (active)
COC1(CS(=O)c2ccccc2)CCN(CCc2c[nH]c3ccc(F)cc23)CC1 (stereo not drawn),IC50 (viability decrease),[9],inactive
same,Potency,[10],inactive
same,Potency,[5],inactive
CNC(=O)c1ccc(N2C(=S)N(c3ccc(C#N)c(C(F)(F)F)c3)C(=O)C23CCC3)cc1F,IC50 (viability decrease),[9],23.5 µM (active)
same,Potency,[5],inactive
C[C@@H]1[C@@H](CC(C[C@H]2O[C@@H]3O[C@]4(C)CC[C@@H]5[C@H](C)CC[C@@H]([C@H]2C)[C@@]35OO4)C[S+](=O)([O-])c2ccc(COC(=O)N(C)C)cc2)O[C@@H]2O[C@]3(C)CC[C@H]4[C@H](C)CC[C@@H]1[C@@]24OO3 (stereo partly drawn),Potency,[8],0.059 µM (active)
same,IC50 (viability decrease),[9],0.0418 µM (active)
same,Potency,[10],0.0372 µM (active)
Cc1sc2c(c1C)C(c1ccc(Cl)cc1)=N[C@@H](CC(=O)OC(C)(C)C)c1nnc(C)n1-2,Potency,[10],4.18 µM (active)
same,Potency,[5],0.469 µM (active)
NCC(CC(=O)O)c1ccc(Cl)cc1 (stereo not drawn),Potency,[1],inactive
same,Potency,[2],inactive
same,Potency,[5],inactive
same,Potency,[3],inactive
CC1=C2C[C@@H]3[C@@H](CC=C4C[C@@H](O)CC[C@@]43C)[C@@H]2CC[C@]12O[C@H]1C[C@H](C)CN[C@H]1[C@H]2C,Potency,[4],inactive
same,IC50 (viability decrease),[9],inactive
same,Potency,[5],inactive
Cc1cc(SCc2sc(-c3ccc(C(F)(F)F)c(F)c3)nc2C)ccc1OCC(=O)O,outcome,[7],inactive
same,IC50 (viability decrease),[9],inactive
same,Potency,[6],inactive
same,Potency,[5],inactive
CC(C)=CCOc1c2occc2cc2ccc(=O)oc12,Potency,[5],inactive
same,Potency,[3],inactive
CC[C@@H](CO)NC(=O)[C@@H]1C=C2c3cccc4c3c(cn4C)C[C@H]2N(C)C1,Potency,[5],20.6 µM (active)
same,Potency,[3],inactive
CCCN1CCC[C@@H]2Cc3nc(N)ncc3C[C@H]21,Potency,[1],inactive
same,Potency,[2],inactive
same,Potency,[5],inactive
same,Potency,[3],inactive
CNC(=O)N1N=C(c2ccc(N)cc2)c2cc3c(cc2CC1C)OCO3 (stereo not drawn),Potency,[8],inactive
same,Potency,[4],inactive
same,IC50 (viability decrease),[9],7.43 µM (active)
C[C@]12CCC(=O)C(O)=C1CC[C@@H]1[C@@H]2CC[C@]2(C)C(=O)CC[C@@H]12,Potency,[8],inactive
same,Potency,[4],inactive
same,Potency,[10],inactive
same,Potency,[5],inactive
COC[C@H]1OC(=O)c2coc3c2[C@@]1(C)C1=C(C3=O)C2CCC(=O)[C@@]2(C)C[C@H]1OC(C)=O (stereo partly drawn),Potency,[4],18.7 µM (active)
same,IC50 (viability decrease),[9],23.5 µM (active)
same,Potency,[10],0.296 µM (active)
same,Potency,[6],inactive
same,Potency,[5],inactive
same,Potency,[3],inactive
N[C@@H](Cc1ccc(N(CCCl)CCCl)cc1)C(=O)O,Potency,[5],inactive
